Sampled rows, rich in hits. Any-hit rate of the full collection: about 14%.
Pf growth 48h: inhibits P. falciparum growth in the first generation, 48 h; P. falciparum luciferase growth in erythrocytes, 48 h; Potency, µM (doses to about 28.7 µM), without a hit: top-dose activity change, negative = inhibition, hits mostly inhibitors; hit rate 5.9% among 310,000; AID 504832; also: potency is read from the fitted curve at half-maximal effect
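Luciferase-expressing parasites in RBCs, 2% Hct / 0.1% parasitemia final; RPMI 1640 + 0.5% Albumax; 37 C, 5% CO2, one generation; luminescence read-out, lower signal = inhibition.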
LASV entry inh: blocks Lassa virus binding to or entry into cells; Potency, µM (top dose mostly 37.9 µM), for the others: at the top dose activity change, negative = inhibition, most hits filed as inhibitors; AID 540256; Lassa virus pseudotype entry inhibition, cell reporter; hit rate 1.2% among 300,000; calls by dose curve; tested in HEK293 cells; also: potency is read from the fitted curve at half-maximal effect; nearly all actives have a fitted effect of over 50% in size
HCV inh: inhibitors of hepatitis C virus infection. Huh7.5.1 HCVcc-Cre infection, luciferase reporter, 44 h. Potency, µM (doses to about 41.8 µM), without a hit: at the highest dose activity change, negative = inhibition, most hits filed as inhibitors. hit rate 3.4% among 340,000; also: potency is read from the fitted curve at half-maximal effect
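Infectious HCVcc-Cre (~0.5 moi) was added to cells just after compound, with cells seeded 4 h earlier at 1,000 per well. Luciferase activity after 44 h culture reported infection; substrate was incubated 15 min at room temperature before reading.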
MARV entry inh: blocks Marburg virus binding to or entry into cells. Marburg virus pseudotyped entry inhibition, cell reporter. Potency, µM (titrated, usually from 37.8 µM), inactives show at the highest dose activity change, negative = inhibition, usual class: inhibitors. hit rate 1.8% among 300,000; calls by dose curve; tested in HEK293 cells; also: potency is read from the fitted curve at half-maximal effect
Pf growth 96h: P. falciparum growth inhibition at 96 hours; hit rate 6.9% among 320,000; Potency, µM (top dose mostly 28.7 µM), for inactives: top-dose activity change, negative = inhibition, usual class: inhibitors; P. falciparum luciferase reporter growth, 96 h; also: potency is read from the fitted curve at half-maximal effect
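Luminescence readout: decreased luciferase signal marks inhibited growth of reporter-expressing P. falciparum in infected red cells (2% hematocrit, 0.05% parasitemia final), exposed to compound two generations (96 h, 37 C, 5% CO2).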
HCMV inh: blocks human cytomegalovirus replication; HFF cells, HCMV-luciferase reporter, 72 h; hits give low values; activity change, negative = inhibition, % at 57.5 µM; hit rate 4.5% among 410,000; AID 1259415; in the data active = activity change below about -60%; inconclusive = no clear call, values can overlap the other calls; inactive = above about -39%
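Compounds were evaluated in HFFs infected with an HCMV luciferase reporter virus (MOI 1 PFU/cell). Luciferase in lysates collected 72 h post infection served as the replication measure.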
The depositor's hits bear a star; [ ] = another dose, or the depositor's remark. Unless noted, calls follow the shape of the dose curve; as a rule, active = well fitted inhibition curve with a large enough effect; inconclusive = small, poorly fitted or top-dose-only effect, or another doubt; inactive = no such curve, though single readings can be large or run the other way. % is scaled to controls: 0 for no effect and ±100 for the full control effect.

O=S(=O)(c1ccc(Cl)cc1)c1nnn2c1nc(N1CCCCC1)c1sccc12 was read as LASV entry inh 40%[46.1 µM] and HCMV inh -1.
`O=C(Nc1ccc2nc(SCCOc3ccccc3Cl)sc2c1)c1cccs1` gave LASV entry inh -6%[46.1 µM], MARV entry inh 2%[46.1 µM] and HCMV inh -88*.
NC(=O)c1ccsc1NC(=O)COC(=O)Cc1ccsc1 was read as Pf growth 48h 6%, LASV entry inh -2%, HCV inh 7%, MARV entry inh 3%, Pf growth 96h 21% and HCMV inh -31.
`S=C(c1cccs1)N1CCN(c2ccccc2)CC1` gave LASV entry inh 22%, HCV inh -13%, MARV entry inh 16% and HCMV inh -22.
Screening CCOC(=O)c1c(S(=O)(=O)N2CCCC(C(=O)NCc3cccc(OC)c3)C2)c(C)n(C)c1C (stereo unspecified) returned LASV entry inh inconclusive and HCMV inh -14.
Screening Cc1ccc(-c2[nH]ncc2CNCCc2cnn(-c3ccccc3)c2)cc1C returned Pf growth 48h 13µM*, LASV entry inh -4%, HCV inh inconclusive, MARV entry inh 8.9µM*, Pf growth 96h inconclusive and HCMV inh 3.
Screening CCC(=O)Nc1nc(-c2ccc3c(c2)CC(C)N3S(C)(=O)=O)cs1 (stereo unspecified) returned Pf growth 48h 0%, LASV entry inh -30%[46.1 µM], HCV inh inconclusive, MARV entry inh inconclusive, Pf growth 96h 56% and HCMV inh -22.
COCCn1c(C)cc(O)c(C(c2ccccc2)N2CCC(C)CC2)c1=O (stereo unspecified) was read as LASV entry inh 0%[46.1 µM] and HCMV inh 8.
Screening CC12COC3(C(=O)NCCc4ccccc4)CC1CCC32C (stereo unspecified) returned Pf growth 48h 17%, LASV entry inh 13%, HCV inh -13%, MARV entry inh inconclusive, Pf growth 96h 0.0029µM* and HCMV inh 0.
CC(C)c1ccccc1NC(=S)NN(Cc1ccccc1)c1ccccc1 was read as Pf growth 48h inconclusive, LASV entry inh 6%, HCV inh inconclusive, MARV entry inh -20%, Pf growth 96h 12µM* and HCMV inh -10.
For COc1ccc(NC(=O)c2ccccc2F)cc1Cl the results were LASV entry inh -16%, HCV inh -8%, MARV entry inh -15%, Pf growth 96h 2% and HCMV inh 43.
Screening Cc1cc(=O)oc2c(C)c(OCC(=O)Nc3cccnc3)ccc12 returned Pf growth 48h inconclusive, HCV inh -16%, Pf growth 96h -24% and HCMV inh -26.
For COc1ccc(C2CC(C(F)(F)F)n3nc(CO)c(Cl)c3N2)cc1OC (stereo unspecified) the results were Pf growth 48h 1%, LASV entry inh inconclusive, HCV inh -8%, MARV entry inh -24%, Pf growth 96h 7.4µM* and HCMV inh 22.
For COc1ccccc1C(=O)NNC(=O)c1ccccc1Br the results were Pf growth 48h 10%, HCV inh 15%, Pf growth 96h 10µM* and HCMV inh 99.
For CC(C)Oc1ccc(S(=O)(=O)N2CCOCC2)cc1NC(=O)C1=COCCO1 the results were Pf growth 48h inconclusive, LASV entry inh 10%, HCV inh 23%, MARV entry inh -9%, Pf growth 96h 12µM* and HCMV inh -15.
CCCCOc1ccc(/C=C/C(=O)NC2=Nc3ccccc3NC(C)=C2C(=O)OCC)cc1OC was read as Pf growth 48h inconclusive, LASV entry inh 1%[46.1 µM], HCV inh inconclusive, MARV entry inh 6.3µM*, Pf growth 96h 10µM* and HCMV inh 70.
For CC1(C)Cc2c(cnn2-c2ccccc2)C(NC(=O)CCc2ccncc2)C1 (stereo unspecified) the results were Pf growth 48h -31%, LASV entry inh 6%, HCV inh 11%, MARV entry inh 12%, Pf growth 96h -29% and HCMV inh inconclusive.
`COc1ccc(CNC(=O)Cc2ccc(NC(=O)C3=C(C)OCCS3)cc2)cc1` gave Pf growth 48h 100%, HCV inh -16%, Pf growth 96h inconclusive and HCMV inh 76.
Screening Cc1ccc(C2C3=C(CC(C)(C)CC3=O)N=C3c4ccccc4C(=O)C32)cc1 (stereo unspecified) returned Pf growth 48h 8.3µM*, LASV entry inh inconclusive, HCV inh inconclusive, MARV entry inh inconclusive, Pf growth 96h 17% and HCMV inh -68*.

Screens from PubChem.
